These results are taken from PubChem BioAssay (EPA / NIEHS).

The nature of experiment [1]: TOX21_p53_BLA_p4_viability: Viability Assessment in the Tox21 HCT-116 p53 Agonism Beta-lactamase Assay, Phase 4 (AID 2283597).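 Further: hits lower the luminescence signal meaning cytotoxicity.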 Summed up: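 Cells plated, 5 h pre-incubation; DMSO compounds pinned (217-fold dilution); 16 h, 37C/5% CO2; CCF4-AM 2 h RT; CellTiter-Glo 30 min RT; luminescence read.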
Experiment [2] deals with Cellular tumor antigen p53 (Homo sapiens) (UniProt P04637). As to the kind of experiment: TOX21_p53_BLA_p5_ratio: Tox21 HCT-116 p53 Agonism Beta-lactamase Assay, Ratio, Phase 5 (AID 2283599). The method in brief:
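Beta-lactamase reporter ratio (blue 460 nm over green 530 nm, 405 nm excitation) after 2 h CCF4-AM loading, in HCT-116 cells exposed 16 h at 37 C to compounds pinned at 217-fold dilution. Increases relative to DMSO baseline scored.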

Experiment [3] in a line: TOX21_p53_BLA_p5_viability: Viability Assessment in the Tox21 HCT-116 p53 Agonism Beta-lactamase Assay, Phase 5 (AID 2283600). The method in brief:
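4000 cells/well; 5 h pre-incubation; DMSO compounds pin-transferred, 217-fold dilution; 16 h, 37C/5% CO2; CCF4-AM 2 h RT; CellTiter-Glo 30 min RT; luminescence.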

The target in experiment [4] is Cellular tumor antigen p53 (Homo sapiens) (UniProt P04637). The experiment is described as follows: TOX21_p53_BLA_p4_ratio: Tox21 HCT-116 p53 Agonism Beta-lactamase Assay, Ratio, Phase 4 (AID 2283601). Summed up: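 Signal is the blue/green (460nm/530nm) ratio of cleaved versus uncleaved CCF4-AM substrate, read after 2 h substrate loading. Cells were HCT116 carrying the p53-responsive beta-lactamase reporter, dosed 16 h at 37C, 5% CO2; CellTiter-Glo measured in parallel.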

Experiment [5] is described as follows: Tanguay_ZF_120hpf_MORT_legacy: (Legacy) Oregon State University Tanguay Lab 120 Hour Post-fertilization zebrafish Assay for Mortality (AID 2283633).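 On AC50: fitted as increase in binary mortality versus DMSO negative control.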 The method in brief: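 5D WT zebrafish, chorion removed 4 hpf; 1 embryo/well from 6 hpf; static exposure to 120 hpf, 28C, dark, sealed. Final DMSO 0.64%. Readout: binary mortality, brightfield, 24 + 120 hpf; DMSO as negative control.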

A short description of experiment [6]: Tanguay_ZF_120hpf_YSE_legacy: (Legacy) Oregon State University Tanguay Lab 120 Hour Post-fertilization zebrafish Assay for Yolk Sac Edema (AID 2283634).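 On AC50: actives raise the incidence of yolk sac edema above the DMSO baseline.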 The method in brief: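 Dechorionate (pronase, 4 hpf) → place one 6 hpf embryo per well → static compound exposure, sealed and foil-covered, 28C, to 120 hpf → record yolk sac edema as present or absent. Final DMSO 0.64%.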

A short description of experiment [7]: Tanguay_ZF_120hpf_AXIS_legacy: (Legacy) Oregon State University Tanguay Lab 120 Hour Post-fertilization zebrafish Assay for Body Axis Malformation (AID 2283635).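 On AC50: potency for an increased fraction of larvae scored with body axis malformation.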 Summed up:
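Chorion is removed with pronase at 4 hpf, then single 6 hpf embryos are dosed (final DMSO 0.64%) and held statically at 28C in sealed, foil-covered plates. At 120 hpf body axis malformation is recorded as present or absent.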

Experiment [8] in a line: Tanguay_ZF_120hpf_EYE_legacy: (Legacy) Oregon State University Tanguay Lab 120 Hour Post-fertilization zebrafish Assay for Eye Malformation (AID 2283636). Summed up:
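Read-out is binary presence or absence of eye malformation, scored by brightfield microscopy at 120 hpf. Single larvae were exposed from 6 hpf in embryo medium containing 0.64% DMSO, with DMSO as baseline.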

Experiment [9] is described as follows: Tanguay_ZF_120hpf_SNOU_legacy: (Legacy) Oregon State University Tanguay Lab 120 Hour Post-fertilization zebrafish Assay for Snout Malformation (AID 2283637). Summed up:
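Snout malformation read as a yes/no call on brightfield images of 120 hpf larvae (Tropical 5D strain). Static exposure began at 6 hpf on dechorionated embryos in 0.64% DMSO, with gain of signal analysed versus DMSO controls.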

Experiment [10] in a line: Tanguay_ZF_120hpf_PE_legacy: (Legacy) Oregon State University Tanguay Lab 120 Hour Post-fertilization zebrafish Assay for Pericardial Edema (AID 2283640).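 On AC50: potency for increased incidence of pericardial edema versus DMSO baseline.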 The method in brief:
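Embryos from wild-type 5D adults were staged, then dosed in 0.64% DMSO. They were kept sealed in the dark at 28C until 120 hpf. Pericardial edema was then recorded as present or absent.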

Experiment [11] in a line: Tanguay_ZF_120hpf_SOMI_legacy: (Legacy) Oregon State University Tanguay Lab 120 Hour Post-fertilization zebrafish Assay for Somite Malformation (AID 2283647). The method in brief:
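Read-out: presence or absence of somite malformation in 120 hpf larvae, gain-of-signal relative to DMSO baseline. Embryos lacked chorion (pronase, 4 hpf) and were exposed statically from 6 hpf at 28C; dead larvae not scored.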

The nature of experiment [12]: Tanguay_ZF_120hpf_PFIN_legacy: (Legacy) Oregon State University Tanguay Lab 120 Hour Post-fertilization zebrafish Assay for Pectoral Fin Malformation (AID 2283648).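 Further: each larva judged yes or no for fin defect by brightfield with dead larvae skipped.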 The method in brief: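 5D WT zebrafish; pronase dechorionation 4 hpf; 1 embryo/well at 6 hpf; static exposure to 120 hpf, 28C, sealed, foil-covered; final DMSO 0.64% v/v; 5 uM trimethyltin chloride positive control; fin defect scored yes/no.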

A short description of experiment [13]: Tanguay_ZF_120hpf_CFIN_legacy: (Legacy) Oregon State University Tanguay Lab 120 Hour Post-fertilization zebrafish Assay for Caudal Fin Malformation (AID 2283649). Summed up: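 Binary presence or absence of caudal fin malformation at 120 hpf, read by brightfield microscopy, with DMSO as baseline. Larvae came from 5D wild-type embryos exposed statically from 6 hpf at 28C after pronase dechorionation.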

The nature of experiment [14]: Tanguay_ZF_120hpf_PIG_legacy: (Legacy) Oregon State University Tanguay Lab 120 Hour Post-fertilization zebrafish Assay for Pigmentation Malformation (AID 2283650). The method in brief:
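Pronase dechorionation at 4 hpf; embryos plated at 6 hpf, one per well; static exposure, sealed and foil-covered, 28C, to 120 hpf; pigmentation read by brightfield, binary; DMSO 0.64% baseline, 5uM trimethyltin chloride positive control.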

A short description of experiment [15]: Tanguay_ZF_120hpf_OTIC_legacy: (Legacy) Oregon State University Tanguay Lab 120 Hour Post-fertilization zebrafish Assay for Otic Vesicle Malformation (AID 2283639). The method in brief: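 Tropical 5D wild-type zebrafish embryos statically exposed in 0.64% DMSO at 28C until 120 hpf; 5uM trimethyltin chloride as positive control. Otic vesicle malformation scored present/absent by brightfield; dead embryos not scored; gain fitted versus DMSO.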

A short description of experiment [16]: Tanguay_ZF_120hpf_CIRC_legacy: (Legacy) Oregon State University Tanguay Lab 120 Hour Post-fertilization zebrafish Assay for Circulatory Malformation (AID 2283651). The method in brief: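 Dechorionated wild-type 5D zebrafish embryos, one per well, statically exposed from 6 to 120 hpf at 28C with 0.64% DMSO; circulatory malformation scored present/absent by brightfield microscopy at 120 hpf, dead embryos excluded.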

Experiment [17] in a line: Tanguay_ZF_120hpf_JAW_legacy: (Legacy) Oregon State University Tanguay Lab 120 Hour Post-fertilization zebrafish Assay for Jaw Malformation (AID 2283638). The method in brief: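 Steps: dechorionate 4 hpf embryos (pronase); plate 1/well at 6 hpf; add test chemical, 0.64% DMSO final; seal, cover, hold at 28C statically to 120 hpf; score jaw defect presence/absence microscopically. Dead embryos not scored.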

A short description of experiment [18]: Tanguay_ZF_120hpf_BRAI_legacy: (Legacy) Oregon State University Tanguay Lab 120 Hour Post-fertilization zebrafish Assay for Brain Malformation (AID 2283641). The method in brief: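 Wild-type 5D larvae, static waterborne exposure to 120 hpf, 28C, 0.64% v/v DMSO. Brightfield scoring of brain defects, binary; dead embryos excluded. Positive ctrl 5uM trimethyltin chloride.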

“And” between values parts separate entries of the source, which are not always exact repeats. Equal entries are not always repeated. Inconclusive results are not listed. More than one record can exist for a structure, and the calls need not agree. The source made the active and inactive calls. How the source made its calls: active means hit-call score of the fitted dose curve at least 0.9, where 1 is the maximum; inconclusive means response in the unintended direction; inactive means score below 0.9.

The AC50 is the concentration at which the activity in the assay is half-maximal.

Sequence of Cellular tumor antigen p53 (Homo sapiens) (P04637 whole entry, looked up): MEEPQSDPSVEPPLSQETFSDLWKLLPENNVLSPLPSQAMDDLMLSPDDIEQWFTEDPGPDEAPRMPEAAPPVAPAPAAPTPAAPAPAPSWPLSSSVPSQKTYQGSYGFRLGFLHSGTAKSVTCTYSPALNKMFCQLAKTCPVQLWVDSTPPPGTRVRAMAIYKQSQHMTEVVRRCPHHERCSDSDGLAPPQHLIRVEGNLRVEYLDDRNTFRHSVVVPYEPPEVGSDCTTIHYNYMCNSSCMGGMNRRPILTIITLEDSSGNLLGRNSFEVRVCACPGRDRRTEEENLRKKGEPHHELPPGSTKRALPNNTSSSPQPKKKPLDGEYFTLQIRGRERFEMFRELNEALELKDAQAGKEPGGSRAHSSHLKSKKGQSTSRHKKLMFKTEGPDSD

In the case of `Oc1ccccc1O`, the AC50 in [1] was 70.9 µM (active) and 46.5 µM (active); in experiment [4], 73.5 µM (active). Moreover, the outcome in experiment [2], in [3], in experiment [4], in experiment [5], in experiment [6] and in experiment [7] was inactive. Further, the compound was called inactive in experiment [8], in experiment [9], in [10], in [11], in experiment [12] and in experiment [13]. The result in [14] was inactive.

For the compound `CCCCC(CC)COC(=O)CCCCCCCC(=O)OCC(CC)CCCC` (stereo unspecified), the compound was called inactive in experiment [1], in experiment [2], in [3], in [4], in [5] and in [6]. In addition, the compound was called inactive in experiment [7], in experiment [8], in experiment [9], in experiment [15], in experiment [11] and in [12]. Further, the compound was classed as inactive in experiment [13], in experiment [14] and in experiment [16].

In the case of `Cc1ccc(C(C)(C)C)c(O)c1`, the concentration at half-maximal activity (AC50) in [1] is 43.2 µM (active); in [4], 69 µM (active). In addition, the result in [2], in experiment [3], in experiment [4], in [5], in experiment [6] and in [7] was inactive. Also, the compound was called inactive in experiment [9], in [17], in [15], in experiment [10], in [18] and in [11]. For the same compound, the compound was called inactive in [12], in [13], in experiment [14] and in experiment [16].

`CCCCCCCCCCCCCCOS(=O)(=O)O`: the AC50 is 73.1 µM (active) in [1]; 80.7 µM (active) in experiment [2]; 68.3 µM (active) in experiment [3]; 78.4 µM (active) in [4]; 27.8 µM (active) in experiment [5]; 10.8 µM (active) in [6]. Moreover, the AC50 in experiment [7] is 31.5 µM (active); in [8], 26.1 µM (active); in [9], 24.7 µM (active); in experiment [15], 9.8 µM (active); in experiment [10], 27.7 µM (active); in [18], 10.4 µM (active). Also, the half-maximal activity concentration (AC50) in [12] is 16.8 µM (active); in experiment [13], 46.9 µM (active); in [14] it was 9.35 µM (active). Besides, the compound was called inactive in [11] and in experiment [16].

Regarding `CCCCC(CC)COP(=O)(OCC(CC)CCCC)OCC(CC)CCCC` (stereo unspecified), the compound was classed as inactive in experiment [1], in [2], in experiment [3], in experiment [5], in [6] and in [7]. The result in experiment [8], in experiment [9], in [17], in experiment [15], in experiment [10] and in experiment [11] was inactive. Further, the compound was called inactive in experiment [12], in experiment [13] and in [14].

Turning to `OCC(CO)n1cnc(-c2ccc(F)cc2)c1-c1ccnc(Oc2ccccc2)n1`, the call in [1], in [2], in [3], in [5], in experiment [6] and in [7] was inactive. In addition, the outcome in [9], in experiment [15], in [10], in [11], in experiment [13] and in experiment [14] was inactive. Also, in experiment [16], the compound was classed as inactive.

`Oc1ccc(O)cc1`: the half-maximal activity concentration (AC50) in [1] is 47.1 µM (active) and 70.6 µM (active) and 36.2 µM (active); in experiment [3], 17 µM (active) and 35.8 µM (active) and 37.7 µM (active); in experiment [5] it was 1.77 µM (active). Moreover, the outcome in experiment [2], in experiment [4], in experiment [6], in experiment [7], in experiment [8] and in experiment [9] was inactive. Also, the result in [17], in experiment [15], in [10], in [18], in [11] and in experiment [12] was inactive. The compound was classed as inactive in experiment [14].

Take `NC(=Nc1ccccc1)Nc1ccccc1`: the result in experiment [1], in experiment [2], in experiment [3], in [4], in experiment [5] and in [6] was inactive. For the same compound, the outcome in [7], in experiment [8], in [9], in [15], in experiment [10] and in experiment [18] was inactive. Besides, the result in experiment [11], in experiment [12], in experiment [13], in [14] and in experiment [16] was inactive.
